# Source: PubChem BioAssay (Broad Institute)
# PDI inh: blocks human protein disulfide isomerase activity; P07237; PDI insulin aggregation turbidity, A650, 90 min; inhibition, % at 10 µM; actives 0.052% (n = 350,000); AID 588391;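 active = mean inhibition across replicates of 30% or more, whatever share of single replicates reach that level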
# ERAP1 HTS inh: blocks human ERAP1 aminopeptidase activity; Q9NZ08; recombinant ERAP1, Leu-AMC fluorescence, 60 min; inhibition, % at 10.7 µM; actives 0.15% (n = 340,000);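 active = mean replicate inhibition of at least 30%, or all replicates individually reaching that 30% level; inactive = mean below 30% and not every replicate reaching it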
# Target sequence (Q9NZ08 whole entry, looked up): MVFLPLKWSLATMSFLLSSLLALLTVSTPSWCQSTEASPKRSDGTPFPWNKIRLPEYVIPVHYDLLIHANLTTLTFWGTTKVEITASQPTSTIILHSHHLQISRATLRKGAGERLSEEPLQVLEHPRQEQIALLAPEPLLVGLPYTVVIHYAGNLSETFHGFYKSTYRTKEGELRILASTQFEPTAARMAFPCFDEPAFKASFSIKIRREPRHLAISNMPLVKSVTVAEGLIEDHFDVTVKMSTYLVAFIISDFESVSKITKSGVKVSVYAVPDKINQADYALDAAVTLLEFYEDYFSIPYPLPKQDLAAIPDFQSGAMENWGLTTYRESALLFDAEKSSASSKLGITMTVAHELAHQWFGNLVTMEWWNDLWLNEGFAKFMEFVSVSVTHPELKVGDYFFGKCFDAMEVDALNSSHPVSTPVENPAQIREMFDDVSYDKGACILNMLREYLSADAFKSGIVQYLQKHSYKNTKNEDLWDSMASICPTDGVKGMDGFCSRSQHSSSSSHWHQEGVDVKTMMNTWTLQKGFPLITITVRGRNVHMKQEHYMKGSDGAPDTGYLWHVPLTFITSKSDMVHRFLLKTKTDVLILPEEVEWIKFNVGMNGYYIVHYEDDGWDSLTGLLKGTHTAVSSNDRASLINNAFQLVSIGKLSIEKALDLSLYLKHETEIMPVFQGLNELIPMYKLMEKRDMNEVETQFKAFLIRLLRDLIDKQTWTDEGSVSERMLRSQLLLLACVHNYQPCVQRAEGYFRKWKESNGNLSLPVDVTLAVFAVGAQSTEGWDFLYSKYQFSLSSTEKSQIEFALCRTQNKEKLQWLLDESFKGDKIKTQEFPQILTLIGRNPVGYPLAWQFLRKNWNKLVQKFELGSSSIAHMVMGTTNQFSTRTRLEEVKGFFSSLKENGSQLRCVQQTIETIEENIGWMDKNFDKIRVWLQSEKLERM
# ERp5 inh: ERp5 (human) disulfide isomerase inhibition; Q15084; ERp5 insulin aggregation, absorbance 650 nm, 90 min; inhibition, % at 9.99 µM; actives 0.05% (n = 350,000);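 active = mean replicate inhibition above about 25%, with every replicate also reaching it, limit read from the data, passing the limit was not always enough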
# SIRT5 inh: inhibitors of human sirtuin-5 desuccinylase. Purified SirT5, succinyl-peptide AMC, trypsin-coupled fluorescence. actives 1.1% (n = 330,000). AID 652115. Q9NXA8. inhibition, % at 15 µM; in the data active = inhibition above about 15%
# HDAC3 inh: inhibitors of human histone deacetylase 3. O15379. recombinant HDAC3, fluorogenic peptide/trypsin coupled, fluorescence. inhibition, % at 8.3 µM. actives 0.15% (n = 320,000); in the data active = inhibition above about 26%, passing the limit was not always enough
# Hits are given with their value; n = inactive; u = inconclusive; x = no result shown. Shown is part of a subset that was picked to be rich in hits.
SMILES,PDI inh,ERAP1 HTS inh,ERp5 inh,SIRT5 inh,HDAC3 inh
CC=Cc1ccc2n(c1=O)C[C@@H]1[C@@H](CO)[C@H](C(=O)NCCc3ccncc3)[C@H]2N1CCc1ccccc1 (mixture of isomers),x,n,n,n,x
COc1ccc2c3c(n(C)c2c1)[C@H](CO)N(C(=O)Cc1ccccc1)CC31CN(C(C)=O)C1,x,n,n,x,x
COc1ccccc1-c1ccc2c(c1)O[C@@H](CN(C)CC1CCOCC1)[C@H](C)CN([C@H](C)CO)S2(=O)=O,x,n,n,16,x
CO[C@H]1CN(C)C(=O)c2cc(NC(C)=O)ccc2OC[C@@H](C)N(CCC(F)(F)F)C[C@H]1C,x,n,n,16,x
CCOC(=O)CN1NC2(CCCCCC2)NC1=S,n,35,n,n,n
Cc1ccc(S(=O)(=O)N[C@@H]2CC[C@@H](CC(=O)O)O[C@H]2CO)cc1,x,n,n,n,x
Cc1ccccc1CNC(=O)c1ccccc1NS(C)(=O)=O,n,n,n,27,n
COc1cc(/C=C/C=C2/CC/C(=C/C=C/c3ccc(O)c(OC)c3)C2=O)ccc1O,39,n,n,n,x
CCCCN(CCCC)S(=O)(=O)c1c(C)[nH]c(=O)[nH]c1=O,n,n,n,22,n
Cc1ccc(S(=O)(=O)Nc2ccc3c(c2)C(=O)N([C@@H](C)CO)C[C@H](C)[C@@H](CN(C)C(=O)Nc2c(C)noc2C)OCCCC[C@H](C)O3)cc1,x,n,n,n,x
COc1cc(/C=N/NC(=O)c2nonc2N)cc(OC)c1OC,n,n,n,18,n
CC(C)C[C@H](NC(=O)c1nc[nH]c1C(=O)NCC(=O)OC(C)(C)C)C(=O)OC(C)(C)C,n,n,n,n,30
COc1ccc(S(=O)(=O)N(C)C[C@@H]2OCCCC[C@@H](C)Oc3ccc(NS(=O)(=O)c4ccc(C)cc4)cc3C(=O)N([C@H](C)CO)C[C@@H]2C)cc1,x,n,n,15,x
CC(=O)c1ccc(N2CCN(C(=O)Cc3n[nH]c(=O)c4ccccc34)CC2)cc1,n,n,n,16.3,n
Cc1ccc(C)c(S(=O)(=O)/N=C2\C=C(NS(=O)(=O)c3ccccc3)C(=O)c3ccccc32)c1,n,n,n,n,n
Cc1noc(C)c1NC(=O)Nc1ccc2c(c1)C(=O)N([C@@H](C)CO)C[C@@H](C)[C@@H](CN(C)CC1CCCCC1)OCCCC[C@@H](C)O2,x,n,n,n,x
CCS(=O)(=O)Nc1ccc2c(c1)C(=O)N(C)C[C@@H](OC)[C@@H](C)CN(C(=O)C1CCC1)[C@H](C)CO2,x,n,n,n,x
CS(=O)(=O)N1[C@H](CO)[C@H](c2ccccc2)C12CN(C(=O)c1ccccc1F)C2,x,n,u,n,x
Cc1ccc(S(=O)(=O)N2CC[C@H]3[C@H](CO)Nc4ccc(Br)cc4[C@H]32)cc1,x,n,n,n,x
Cc1ccc(S(=O)(=O)NCC(=O)OCC(=O)NCc2ccc(F)cc2)cc1,n,n,n,33.7,n
CN(C)CC1CC/C(=C\c2ccc(O)cc2)C1=O (stereo not drawn),87,n,n,n,x
O=C(C[C@H]1C=C[C@@H](NC(=O)c2ccccn2)[C@H](CO)O1)NCc1cccc(F)c1,x,n,n,n,x
C[C@H](CO)N1C[C@H](C)[C@@H](CN(C)Cc2ccc(-c3ccccc3)cc2)Oc2cc(C#CC(C)(C)O)ccc2S1(=O)=O,x,n,n,n,x
CCCCNC(=O)c1ccc2nc(-c3ccco3)c(-c3ccco3)nc2c1,n,x,n,x,n
